Screening results as filed in PubChem BioAssay.
A selection: hits, their analogues and other compounds. The true share with any hit is near 3.6%.
Autofluor counter: flagged as autofluorescent in microsphere protease counterscreen; AID 624483; 360,000 tested, 3.1% active; fluorescence intensity (test concentration not listed); compound autofluorescence counterscreen, microsphere flow cytometry; stronger effect = higher value; in the data active means fluorescence intensity above about 16000; inconclusive means no clear call, values can overlap the other calls
BoNT F protease: blocks Botulinum neurotoxin F light chain protease | AID 588497 | inhibition, % at 10 µM | Multiplex microsphere protease cleavage assay, flow cytometry | 360,000 tested, 0.22% active; in the data active means inhibition above about 35%, passing the limit was not always enough; inconclusive means no clear call, values can overlap the other calls; further: plate controls were buffer without enzyme for full effect and enzyme alone for no effect
MazF activator: MazEF (E. coli) toxin RNase activation. FAM/BHQ RNA-DNA oligo cleavage fluorescence, 5 h. activation, % at 20 µM. 350,000 tested, 0.32% active; in the data active means activation above about 50%
Target sequence (P0AE70 whole entry, looked up): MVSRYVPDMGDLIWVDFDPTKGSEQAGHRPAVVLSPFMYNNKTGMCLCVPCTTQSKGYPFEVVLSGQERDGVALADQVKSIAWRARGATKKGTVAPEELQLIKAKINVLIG
BoNT A protease: BoNT A light chain protease inhibition | inhibition, % at 10 µM | 360,000 tested, 0.17% active | multiplex microsphere protease substrate cleavage, flow cytometry; further: plate controls were buffer without enzyme for full effect and enzyme alone for no effect
Anthrax LF inh2: inhibitors of Bacillus anthracis lethal factor protease; P15917; inhibition, % at 10 µM; multiplex microsphere protease cleavage assay, LF; AID 588501; 360,000 tested, 0.12% active; further: plate controls were buffer without enzyme for full effect and enzyme alone for no effect
An asterisk follows results filed as active; u = inconclusive; x = no result shown; ! = not confirmed by another sample. Unless noted, no stated cut-off is given here; in the data, active means inhibition above about 30%; inconclusive means no clear call, values can overlap the other calls; inactive means below that.

SMILES	Autofluor counter	BoNT F protease	MazF activator	BoNT A protease	Anthrax LF inh2
CN(CC(=O)Nn1cnnc1)S(=O)(=O)c1ccc(Br)cc1	18838*	10	3	u	-10
CCOC(=O)N1CCN(C(=O)CN2C(=O)NC(C)(c3ccc4ccccc4c3)C2=O)CC1 (configuration not stated)	x	x	4	x	x
COc1ccc(-c2nnc(-c3cccnc3)o2)cc1OC	24717*	-9	-2	-7	-2
O=C(O)c1ccc(COc2c(F)c(F)c(F)c(F)c2F)o1	19586*	3	4	2	-1
COc1cc(OC)cc(-c2c(-c3cccs3)c3cc(-c4cccc5[nH]ccc45)ccc3n2C)c1	3954	-10	-16	0	-6
CN(C)/C=C1\C(=O)N(c2ccc(Cl)cc2)CS1(=O)=O	23839*	-2	11	-1	-1
Cn1nc(-c2ccc(C(=O)Nc3cccc(Cl)c3)cc2)c2ccccc2c1=O	u	-5	101*	u	-21
O=c1cc(-c2ccccc2)oc2ccc(Cl)cc12	3900	-5	-1	0	-1
COc1ccccc1-c1sc2ccccc2c1C#Cc1ccc(N(C)C)cc1	2807	-18	-6	7	-3
COc1ccc(OCCCC(=O)OCC(=O)Nc2ncc(Cl)cc2Cl)cc1	5150	-12	-25	-2	-4
CCCN(CCC)CCNS(=O)(=O)c1ccc2c(c1)oc(=O)n2C	22046*	-1	0	u	-2
N#Cc1nc(COc2ccc(F)cc2)oc1NCCN1CCOCC1	4219	4	3	0	-3
CCOC(=O)c1c(C)[nH]c(C(=O)OC(C)C(=O)NC2(C#N)CCCCC2)c1C (configuration not stated)	3861	2	-8	0	-3
CCCCCCOC(=O)C(C#N)c1nc2ccccc2nc1N1CCN(C)CC1 (configuration not stated)	8819	2	9	4	25
Cc1ccnc(NC(=O)CCCOc2cc(=O)n(C)c3ccccc23)c1	21080*!	-4	-13	u	-10
CC(=O)Nc1cc(-c2cccc(CO)c2)cn2c(-c3ccc(C(C)=O)cc3)cnc12	3863	5	x	0	7
O=C1CC(c2ccc3c(c2)OCO3)c2cc3c(cc2N1)OCO3 (configuration not stated)	2493	-8	-4	0	-2
COc1ccccc1C(=O)N1CCCN(C(=O)c2ccccc2OC)CC1	3921	-3	-7	0	1
O=C(CSc1nnc(-c2ccncc2)n1-c1ccccc1)NCC1CCCO1 (configuration not stated)	3842	-4	4	0	-4
Cc1ccc2nc(C3CCN(CC(=O)N4CCCCCC4)CC3)[nH]c2c1	23345*	0	-13	0	4
CCc1ccc(OCC(=O)Nc2ccc3c(c2)COC3=O)cc1	4020	7	0	2	3
COC(=O)c1cc(OC)c(OC)cc1NC(=O)CN1CCCCC1	22761*	-4	-4	0	-4
Cc1cc(NC(=O)c2c([N+](=O)[O-])c(C)nn2C)no1	4859	-19	0	-1	2
O=C(CCCCn1c(=S)[nH]c2ccsc2c1=O)NCc1ccco1	16657*	-4	2	-1	-9
CC(C)OCc1ccc(C(=O)N2CCN(CC(=O)N3CCCC3)CC2)cc1	5204	-4	3	1	0
SMILES	Autofluor counter	BoNT F protease	MazF activator	BoNT A protease	Anthrax LF inh2
CC(C)(C)N(NS(=O)(=O)c1ccc(F)cc1)c1ccccc1	3245	-7	7	2	20
O=C(NCc1ccco1)C1CC(=O)N(CCc2ccccc2)C1 (configuration not stated)	3474	-7	-1	0	-4
O=C(Nc1cccc(C(F)(F)F)c1)c1cc2ncc(Br)cn2n1	22276*	3	1	4	1
O=C(c1cc(-c2ccc3c(c2)OCO3)on1)N1CCN(c2ccccc2)CC1	18888*	3	2	6	-6
CC1=C/C(=C(\c2cc(C)c(O)c(Br)c2)c2ccccc2S(=O)(=O)O)C=C(Br)C1=O	4721	u	-22	-7	-26
CCN(c1cccc(C)c1)S(=O)(=O)c1ccc2c(c1)oc(=O)n2C	4061	-22	0	-2	0
COc1ccc(NC(=O)c2ocnc2C)cc1OC	10985	2	6	0	-1
OCC[C@@H]1C[C@H](O)[C@@H](O)[C@@]2(OCCCc3cc(C(F)(F)F)ccc32)O1	5950	4	x	0	-4
O=C(O)c1ccccc1C(=O)Nc1ccccn1	23171*	1	0	1	-2
CCC(C)NC(=O)CSc1nc2ccccc2c(=O)n1CCCC(=O)NCC1CCCO1 (configuration not stated)	22505*	-2	0	u	-2
O=C(/C=C/c1ccc([N+](=O)[O-])cc1)N1CCN(S(=O)(=O)c2cccs2)CC1	4475	-13	-14	-1	-7
CC(C)(Oc1ccc(Cl)cc1)C(=O)OCC(=O)Nc1ncc(Cl)cc1Cl	22776*	-1	-2	0	-5
O=C1CSC(c2ccccn2)N1c1ccccc1 (configuration not stated)	21482*	6	0	2	0
CC(C)N=Cc1c(O)[nH]c2ccccc12	21450*	-4	-2	-2	-2
O=C(CSc1nc2ccccc2c(=O)[nH]1)c1ccccc1	10288	5	6	0	0
N#Cc1c2n(c3c(=O)n(Cc4ccccc4)cnc13)CCCC2	17920*	-7	0	-5	-2
S=c1[nH]nc(C2CCCCC2)n1/N=C/C=C/c1ccccc1	22815*	-3	11	u	0
CCC(C)N1C(=O)/C(=C/c2c(NCCCOC(C)C)nc3c(C)cccn3c2=O)SC1=S (configuration not stated)	u	u	-276	u	u
COC(=O)CCC(C)C1CCC2C3C(OC(C)=O)CC4CC(O)CCC4(C)C3CC(O)C12C (configuration not stated)	3297	2	11	0	-7
C=CCn1c(SCC(=O)C(C)(C)C)nnc1-c1cccs1	23404*	0	0	0	0
O=C(O)CN1C(=O)/C(=C\c2cc([N+](=O)[O-])ccc2OCc2ccccc2Cl)SC1=S	3527	20	8	3	32*
Nn1c(SCC(=O)Nc2ccc(F)cc2)nnc1C1CCCCC1	21577*	3	5	u	-5
